IEC-6 cytotox: kills IEC-6 intestinal cells in KLF5 counter-screen; IEC-6 cytotoxicity, luminescence viability; inhibition, % at 5 µM; 0.78% of 290,000 active; in the data active = inhibition above about 22%;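 also: 0% = plate median of test compound wells and 100% = cytotoxic reference compound wells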
KLF5 inhibitor: kruppel-like factor 5 inhibition; DLD-1 KLF5 promoter-luciferase reporter, luminescence; inhibition, % at 5 µM; 0.23% of 290,000 active;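 active = inhibition above a per-plate limit of that plate's mean compound inhibition plus 3 SD, cut at about 60% in these data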;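 also: 0% = DMSO wells and 100% = LY294002 at 200 µM; higher means less KLF5 promoter-driven luciferase light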
APP transl inh: APP translation inhibition; SH-SY5Y APP 5'UTR-luciferase reporter, luminescence; inhibition, % at 2 µM; 0.82% of 190,000 active; AID 1285;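 active = inhibition above a set limit, derived from the sample mean plus 3 SD, cut at about 45% in these data; inconclusive = one replicate passes the limit while the other fails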
aSyn 5UTR inh: 5' untranslated region of α-synuclein, MLPCN primary screen | alpha-synuclein 5'UTR reporter, inhibitor activity | inhibition, % (tested at 7.5 µM) | 0.82% of 300,000 active; in the data active = inhibition above about 60%; inconclusive = no clear call, values can overlap the other calls;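 also: H4 neuroglioblastoma cells stably carrying SNCA 5'UTR luciferase fusion; 0% = DMSO wells and 100% = positive control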
Ba/F3 V617F tox: loss of viability in JAK2V617F-driven Ba/F3 cells; Ba/F3 EpoR-JAK2V617F viability, ATP luminescence; inhibition, % at 5.6 µM; 1.1% of 220,000 active;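 active = inhibition above the campaign mean plus 3 SD over all tested compounds, cut at about 24% in these data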;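 also: cytokine-independent growth of Ba/F3 cells driven by EpoR plus mutant JAK2; 0% = DMSO-treated cells and 100% = JAK inhibitor I control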
BaF3 parental: parental Ba/F3 viability inhibition as JAK2V617F counter-screen; CellTiter-Glo ATP luminescence; inhibition, % at 5.6 µM; 1.1% of 220,000 active; AID 1486;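 active = inhibition above a per-campaign cutoff, the mean inhibition of all tested compounds plus 3 SD, cut at about 27% in these data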;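 also: 0% = DMSO wells and 100% = JAK Inhibitor I control wells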
* marks the source's active call; other numbers are inactive results; ? = inconclusive; nt = no result shown. Only some compounds are listed: those with a hit (about 2.2% of all), similar ones and a draw of the others.

SMILES | IEC-6 cytotox | KLF5 inhibitor | APP transl inh | aSyn 5UTR inh | Ba/F3 V617F tox | BaF3 parental
CCOc1ccc(CCNC(=O)Cn2cccc2C(=O)c2ccccc2)cc1OCC | -1 | 8 | 19 | 7 | 1 | 2
CCC(C)(C)n1nnnc1CN1CCC(c2nc3ccc(C)cc3[nH]2)CC1 | 11 | -44 | -1 | 22 | -4 | 3
Cc1ccc(NC(=O)c2cc3ccccc3oc2=N)cc1 | -4 | 58 | nt | 82* | nt | nt
CC(=O)c1c(C)oc2ccc(N(C(C)=O)S(=O)(=O)c3ccc(F)cc3C)cc12 | 3 | -10 | nt | 6 | nt | nt
CN(C)c1ccc(-c2noc(-c3ccccc3O)n2)cc1 | 3 | -8 | -144 | 71* | 0 | 1
O=C(O)c1c(-c2ccc(Cl)cc2)cn2ccccc12 | 1 | -5 | -16 | -167 | -3 | 53*
O=C(C[n+]1ccc(C(=O)NCc2ccccc2)cc1)c1ccc2c(c1)OCCO2 | 4 | 20 | 7 | -21 | -3 | 2
COc1cc(OC)c(C2=NOC(C(=O)N3CCCc4ccccc43)C2)cc1Cl (configuration not stated) | -2 | -25 | 19 | 11 | -3 | 2
COc1cc(C2NC(C(=O)O)CS2)ccc1OCc1ccccc1C#N (configuration not stated) | 3 | -13 | -18 | nt | 1 | 5
CC(C)CNC(=O)CSc1nnc(-c2ccccn2)n1Cc1ccccc1 | -2 | -8 | 6 | 2 | 1 | 3
O=C(Nc1ccc2oc(-c3cccnc3)nc2c1)c1ccc(Br)o1 | 1 | -33 | 0 | -113 | -2 | 2
Nc1cc[n+](CC(=O)c2ccc3c(c2)OCCO3)cc1 | -4 | -30 | -18 | 26 | 90* | 71*
O=C(/C=C/c1cccnc1)c1cc(F)ccc1O | 8 | -12 | nt | -42 | -2 | 5
CCOc1ccc(C(=O)CSCCC(=O)O)cc1 | 1 | -20 | 38 | 68* | -1 | 5
Cc1cc2ncc(S(=O)(=O)C(C)(C)C)c(N)n2n1 | 0 | -8 | 11 | 29 | 0 | 6
N#C/C(=C\c1cn(Cc2ccccc2)c2ccccc12)C(=O)NCc1ccco1 | 2 | 9 | 2 | 68* | 3 | 9
N#C/C(=C\c1ccc(OCc2ccc(C(=O)O)cc2)cc1)C(=O)N1CCOCC1 | 0 | 40 | 56* | 93* | 2 | 8
C=CCNC(=O)NC(=O)CSc1nc2cc([N+](=O)[O-])ccc2n1-c1cccc(C(F)(F)F)c1 | 0 | -19 | -9 | 1 | 2 | 6
COc1cccc(CNC(=O)CCS(=O)(=O)c2ccc3c(c2)NC(=O)CO3)c1 | 0 | -10 | nt | 99* | nt | nt
O=C1C2C3c4ccccc4C(c4ccccc43)[C@@H]2C(=O)N1c1cccnc1 (some centres not stated) | -9 | -26 | -6 | 18 | -2 | 4
O=C(NCc1ccccn1)c1cn(Cc2ccccc2)nn1 | -1 | -21 | -4 | -4 | 0 | 6
CN1CCN(C(=O)/C(=C/c2cn(S(=O)(=O)N(C)C)c3ccccc23)NC(=O)c2ccccc2Cl)CC1 | -10 | -22 | nt | 29 | nt | nt
Cc1cc(C)cc(NC(=O)CC23CC4CC(C2)CC(n2nnc(C)n2)(C4)C3)c1 | -5 | -13 | 1 | 3 | 1 | 7
O=C(NCCN1CCCC1)c1ccc(Cn2c(=S)[nH]c3cc4c(cc3c2=O)OCO4)cc1 | -2 | -25 | -15 | 28 | -2 | -1
NC(N)=N/N=C/c1ccc(OCc2ccccc2)c(OCc2ccccc2)c1 | 2 | 0 | nt | 106* | nt | nt
SMILES | IEC-6 cytotox | KLF5 inhibitor | APP transl inh | aSyn 5UTR inh | Ba/F3 V617F tox | BaF3 parental
COc1ccc(C2/C=C\CN(C(=O)Nc3ccc(C(F)(F)F)cc3)CC(=O)N2Cc2ccc(F)cc2)cc1 (configuration not stated) | nt | nt | nt | 71* | nt | nt
COC(=O)Nc1nc2ccc(C(=O)c3ccc(F)cc3)cc2[nH]1 | 20 | 17 | nt | 99* | 51* | 19
CCCCCn1c(=N)n(CC(O)COc2ccccc2OC)c2ccccc21 (configuration not stated) | 8 | 11 | -1 | 8 | 18 | 28*
CCCOc1ccc(OCCSc2nnc(N)s2)cc1 | 5 | -107 | 5 | -89 | 24* | 40*
O=C(CSc1ccc2nnc(-c3ccccn3)n2n1)N1CCOCC1 | -4 | -16 | 59* | 1 | -4 | 4
CCc1n(CC(O)COCc2ccccc2)c2ccccc2[n+]1C (configuration not stated) | -3 | 19 | -7 | -27 | 38* | 49*
Nc1nc(F)nc2c1ncn2[C@@H]1O[C@H](CO)[C@@H](O)[C@H]1O | nt | nt | nt | 122* | nt | nt
Cc1ccc(Nc2c(-c3ccccn3)nc3ccc(C)cn23)cc1 | -1 | 6 | 60* | 36 | 4 | 2
Cc1ccc(S(=O)(=O)N[C@@H](CO)C(=O)N[C@@H](Cc2ccc(O)cc2)C(=O)O)cc1 | -1 | -22 | nt | 9 | nt | nt
COc1ccccc1N=C(C)C1=C(O)CC(c2ccccc2)CC1=O (configuration not stated) | -7 | -6 | 92* | 122* | 7 | 10
COc1cc(/C=N/NC(=O)c2ccncc2)ccc1OC(=O)c1ccco1 | -2 | -14 | nt | 10 | nt | nt
CC(C)c1ccc(OCc2cccc(C(=O)N/N=C/c3cccnc3)c2)cc1 | -4 | -151 | -103 | 30 | -4 | 4
Cc1nn(CC(N)=O)c(=O)c2ccccc12 | -8 | -9 | -7 | 1 | 20 | 44*
CC[n+]1c(/C=C/N(C)c2ccccc2)oc2ccc(F)cc21 | 6 | 22 | -5 | -6 | 79* | 72*
O=C(COc1ccc2oc(-c3ccccc3)cc(=O)c2c1)NCc1ccco1 | -2 | -14 | -10 | -127 | 0 | -2
CCOc1ccccc1CNC(=O)C1CCCN(c2nn3c(=O)cc(C)nc3s2)C1 (configuration not stated) | 0 | -8 | nt | 23 | nt | nt
COCCNC(=O)C(=O)Nc1cc2c3c(c1)C(C)C(=O)N3CCC2 (configuration not stated) | -6 | -41 | nt | 7 | nt | nt
COc1cnc(-c2ccccn2)nc1NC(C)C | 11 | -25 | 40 | 98* | -1 | 5
CCOC(=O)C1=C(C)N(c2ccc(C)cc2)C(=O)/C1=C\c1ccc(O)c(OC)c1 | 1 | -2 | nt | -8 | -5 | 29*
CCOc1ccc(CN(C(=O)c2cc3ccccc3oc2=O)C2CC2)cc1 | -3 | 3 | 6 | -23 | -3 | -1
Nc1c(C(=O)NC2CC2)sc2nc3c(c(-c4ccco4)c12)CC/C3=C/c1ccco1 | -19 | 13 | 51* | nt | -5 | 1
Cc1cc(C(=O)NN=C2CCCC2)c2ccccc2n1 | nt | nt | nt | -5 | nt | nt
O=C(O)CCCCCNS(=O)(=O)c1cccc2c1C(=O)c1ccccc1C2=O | 26* | -1 | 3 | 3 | 6 | 13
Cn1c(=O)c2c(ncn2CC(=O)N2CCc3ccccc3C2)n(C)c1=O | 4 | -20 | 54* | -5 | 0 | 2
CC(CCCC(C)(C)O)NC(=O)c1cc(COc2ccc3ncccc3c2)on1 (configuration not stated) | 2 | -18 | -4 | -6 | 8 | 44*
CC(C)(C)NC(=O)C(c1ccncc1)N(C(=O)Cn1nnc(-c2ccc(F)cc2)n1)c1ccc(F)cc1 (configuration not stated) | 3 | -9 | -22 | -10 | 3 | 81*

Screening results deposited in PubChem by several laboratories.
